Experimental data published in PubChem BioAssay (NCATS).
Inconclusive results are not listed. Active and inactive are the calls of the source. Calls follow the shape of the dose curve; as a rule, active = well fitted inhibition curve with a large enough effect; inconclusive = small, poorly fitted or top-dose-only effect; inactive = flat fitted curve, though single readings scatter.

Columns and labels:
Experiment in all cases: qHTS profiling for inhibitors of Plasmodium falciparum proliferation (AID 504749); also: nearly all actives have a fitted effect of over 60% in size
Settings in all cases: P. falciparum in erythrocytes, SYBR Green DNA, 72 h; series mostly up to 28.7 µM
[1] = system: CP266
In short: (§1)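 Parasite proliferation within erythrocytes, 72 h exposure. Endpoint: SYBR Green I fluorescence after overnight lysis at room temperature. Controls: 0.29 uM artemisinin, DMSO.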

[2] = system: CP268
In short: as §1

[3] = system: CP269
In short: as §1

[4] = system: CP286
In short: as §1

[5] = system: CP291
In short: as §1

[6] = system: CP297
In short: as §1

[7] = system: CP305
In short: as §1

[8] = system: CP315
In short: as §1

[9] = system: CP325
In short: as §1

[10] = system: CP329
In short: as §1

Measured: Potency

Cc1cc(C)c(NC(=O)CN(CC(=O)O)CC(=O)O)c(C)c1Br
inactive: all assays above

NC(=O)CCCCC1CCSS1 (configuration not stated)
not listed: [7]
inactive: all other assays above

CC(C)(C)C(=O)OCOC(=O)[C@@H]1N2C(=O)[C@@H](NC(=O)[C@H](N)c3ccccc3)[C@H]2SC1(C)C
inactive: all assays above

O=C(O)c1ccc[n+]([O-])c1
inactive: all assays above

COC(=O)c1ccccc1C(=O)c1ccc(OCCN2CCCCC2)cc1
inactive: all assays above

CCN(CC)CCOC(=O)C(c1ccccc1)c1ccccc1
inactive: all assays above

Nc1ccc(S(=O)(=O)c2ccc(N)cc2)cc1
inactive: all assays above

OCC(O)CS (configuration not stated)
inactive: all assays above

CC1CC(OC(=O)c2ccccc2O)CC(C)(C)C1 (configuration not stated)
inactive: all assays above

Cc1onc(-c2ccccc2)c1-c1ccc(S(N)(=O)=O)cc1
not listed: [8]
inactive: all other assays above

COc1ccccc1Oc1c(NS(=O)(=O)c2ccc(C(C)(C)C)cc2)nc(-c2ncccn2)nc1OCCO
inactive: all assays above

COc1ccc(NS(=O)(=O)c2ccc(N)cc2)nn1
inactive: all assays above

COc1ccc(Cc2cnc(N)nc2N)cc1OC
not listed: [6]
inactive: all other assays above

Cc1cc(=O)[nH]c(=S)[nH]1
inactive: all assays above

O=C(O)CCCCC1CCSS1 (configuration not stated)
inactive: all assays above

Cc1c(Cn2ccnc2)c2ccccc2n1CCC(=O)O
not listed: [9]
inactive: all other assays above

NC(=O)CC[C@@H](N)C(=O)O
inactive: all assays above

Cc1ccsc1C(=CCCN1CCC[C@@H](C(=O)O)C1)c1sccc1C
not listed: [1] | [7]
inactive: all other assays above

Cc1cc(O)cc(C)c1Cl
not listed: [3] | [7]
inactive: all other assays above

CCN1CC(CCN2CCOCC2)C(c2ccccc2)(c2ccccc2)C1=O (configuration not stated)
not listed: [6]
inactive: all other assays above

NS(=O)(=O)c1ccc(NC(=O)CCC(=O)O)cc1
not listed: [5]
inactive: all other assays above

COc1ccccc1OC(=O)Oc1ccccc1OC
not listed: [6]
inactive: all other assays above

CCOc1cc(NC(C)=O)ccc1C(=O)OC
not listed: [1]
inactive: all other assays above

O=C(O)CCCc1ccccc1
not listed: [1]
inactive: all other assays above
